Assay outcomes deposited in PubChem by National Center for Advancing Translational Sciences (NCATS).
AID inh: activation induced cytidine deaminase inhibition; Potency, µM (top dose mostly 115 µM), usual class: inhibitors; Q9GZX7; AID 1347428; 91,000 tested, 0.32% active; AID deamination FRET fluorescence, UDG-coupled, 4 h; further: nearly all actives have a fitted effect of over 25% in size
Target sequence (Q9GZX7 whole entry, looked up): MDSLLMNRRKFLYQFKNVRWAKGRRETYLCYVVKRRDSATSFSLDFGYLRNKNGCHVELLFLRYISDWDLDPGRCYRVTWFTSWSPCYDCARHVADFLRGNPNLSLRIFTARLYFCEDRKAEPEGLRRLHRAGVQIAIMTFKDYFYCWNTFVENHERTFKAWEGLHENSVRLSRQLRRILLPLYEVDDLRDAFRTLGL
UDG counter: blocks uracil-DNA glycosylase in AID counter-screen; 91,000 tested, 0.14% active; Potency, µM (doses to about 115 µM), without a hit: at the top dose activity change, negative = inhibition, usual class: inhibitors; FRET deamination/UDG coupled assay, UDG read, 4 h; further: nearly all actives have a fitted effect of over 65% in size
Active calls of the source: *; i = inactive; u = inconclusive; ! = not active in a repeat; [ ] = remark or other dose. Shown are actives, neighbours in structure and some others; about 0.4% of the full set was active somewhere. The call rests on the fitted dose curve; in most records, active means well fitted curve in the direction sought with a large enough effect; inconclusive means small, poorly fitted or top-dose-only effect, or another doubt; inactive means no such curve, though single readings can be large; an effect the other way counts as inactive or inconclusive. On the % scale 0 is the no-effect control and ±100 the full control effect; potency means the concentration at half of the fitted maximal effect.

SMILES	AID inh	UDG counter
CN(C)CCCn1c(-c2cccc(OC(F)(F)C(F)F)c2)n[nH]c1=S	i	-5%
N.N.N.N.N.N.N.N.N.N.N.N.N.N.O.O.[Ru+4].[Ru+5].[Ru+5]	22µM*	32µM*
O=Cc1cc(Cc2ccccc2Cl)cc(Br)c1O	35µM*	-14%
CC(C)(C)c1nnc2sc(-c3ccc4c(c3)OCO4)nn12	i	-1%
N#CC1(NC(=O)COc2cccc(C(F)(F)F)c2)CCCC1	i	4%
O=C(CSc1nccn1-c1cccc(Cl)c1)Nc1cccc(C(F)(F)F)c1	32µM*	-20%
CCN(CC)C(=O)c1ccc2c(c1)N(Cc1c(F)cccc1Cl)C(=O)c1ccccc1S2	71µM*	-21%
CCN(C(=S)Nc1cc(S(=O)(=O)N(C)C)ccc1C)c1cccc2ccccc12	79µM*	u
COc1cc(OC)c(CC2C(=O)Nc3cc(Cl)ccc32)c(OC)c1 (stereo not given)	i	-9%
CC(=O)c1ccc(N2CCN(C(=O)c3nn(Cc4ccccc4)c(=O)c4ccccc34)CC2)c(F)c1	i	-10%
CCOc1ccc(C(=O)Nc2ccc3nc(N(CC)CC)cc(C)c3c2)cc1	i	-7%
CCC(C)Cn1c(/C=C/c2ccccc2)nc2ccccc21 (stereo not given)	u	79µM*
CCCCCCCCc1ccc(-c2ccc(C(=O)O)cc2)cc1	89µM*!	-3%
CCC(Sc1nc2c(sc3ccccc32)c(=O)n1CCc1ccccc1)C(=O)N(CC)CC (stereo not given)	i	9%
Cc1ccc(CNC(=O)c2ccc3nc(N4CCCCC4)sc3c2)cc1	i	-9%
CS(=O)(=O)Cc1ccc(CNCc2cccc3ccccc23)cc1	i	0%
CCOC(=O)c1ccc(N2CCN(CC)CC2)c(NC(=O)COc2ccc(CC)cc2)c1	i	-4%
Cc1cc(C)n(-c2nc3ccccc3nc2N2CCN(S(=O)(=O)c3ccc4ccccc4c3)CC2)n1	i	89µM*
CC(C)(C)CC(=O)N1CCN(C2CCCCC2)CC1	i	-7%
COc1ccc(-c2nn(C)c3sc(C(=O)N4CCN(c5cccc(Cl)c5)CC4)cc23)cc1OC	79µM*	u
CC(CC(=O)Nc1ccc(F)cc1)(C(=O)O)c1ccccc1 (stereo not given)	i	-4%
CC(C)N1CCc2c(sc(NC(=O)c3ccco3)c2-c2nc3ccccc3s2)C1	i	-4%
Brc1ccc(-c2noc(CC(c3ccccc3)c3ccccc3)n2)cc1	i	-6%
CC(=O)c1cccc(NC(=O)c2ccc3c(=O)n(-c4ccccc4F)cnc3c2)c1	i	5%
COC(=O)c1ccc(C2NC(=S)NC3=C2CCc2ccccc23)cc1 (stereo not given)	i	3%
SMILES	AID inh	UDG counter
Cc1ccc(OCCn2c(C3CC(=O)N(Cc4ccc(F)cc4)C3)nc3ccccc32)c(C)c1 (stereo not given)	35µM*	u
CC(=O)N1CCc2c(sc3nc(SCC(C)C)n(-c4ccc(C)c(Cl)c4)c(=O)c23)C1	25µM*	79µM*
Cc1ccc(CSC2=Nc3ccccc3C3=NC(CC(=O)NC4CCCCC4)C(=O)N23)c(C)c1 (stereo not given)	i	10%
COc1ccc(-c2noc(CSc3nnc(-c4ccccc4)n3C)n2)cc1	i	-24%
Cn1c(=O)c2c(-c3ccccc3)n3c(c2n(C)c1=O)C(c1cc(Cl)ccc1O)Nc1ccccc1-3 (stereo not given)	i	u
c1ccc(CNCc2ccc(OCc3ccccc3)cc2)cc1	i	-9%
CN1C(=O)Cc2cc(S(=O)(=O)CCC(=O)N3CCN(c4ccc(Cl)cc4)CC3)ccc21	i	89µM*
Cc1ccc(-n2[nH]c(CSc3nnnn3-c3ccccc3)cc2=O)cc1	i	89µM*
CC(=O)N1CCc2c(sc3nc(SCC(C)C)n(-c4ccc(F)c(Cl)c4)c(=O)c23)C1	i	0%
CC(C)Cn1c(/C=C/c2ccc(F)cc2)nc2ccccc21	i	14%
Cc1nc2c(C(=O)NCCc3ccccc3)c[nH]n2c(=O)c1Cc1ccc(F)cc1Cl	i	-7%
COc1ccccc1C(=O)Nc1ccc(C(=O)OCc2cc(=O)n3nc(C)sc3n2)cc1	28µM*	-10%
CCCCN(C)CC(O)Cn1cc(/C=C/C(=O)c2ccc(OCC)cc2)c2ccccc21 (stereo not given)	u	-17%
O=C(Nc1cccc(Cl)c1)c1c(NC(=O)C(F)(F)F)sc2c1CCCC2	u	-2%
COc1ccc(CCNC(=O)Cn2c(=O)c3cccn3c3ccccc32)cc1OC	i	0%[57.5 µM]
CCN(CC)C(=O)CSc1nc(-c2ccc(C)cc2)nc2c1Cc1c(CO)cnc(C)c1O2	45µM*	5%
COc1ccc2[nH]c(=O)c(CN(C3CCCCC3)S(=O)(=O)c3ccccc3)cc2c1	i	-1%
COc1ccc2c(c1)Cc1sc(NC(=O)c3ccc(Cl)cc3)nc1-2	32µM*	-12%
Cc1c(C(=O)N(C)C)sc2c1c(=O)n(-c1ccc(F)cc1)c(=O)n2Cc1ccccc1C#N	i	89µM*
CCCCn1nc(C(=O)Nc2ccc(Br)cc2)c2ccccc2c1=O	i	-2%
Cc1cccn2c(=O)c3cc(C(=O)NC(C)c4ccccc4)c(=N)n(CCOCCO)c3nc12 (stereo not given)	i	7%
CCOC(=O)c1cc2cc(Br)ccc2[nH]1	i	3%
CCCN(CC)c1ccc(/C=N/NC(=S)Nc2ccc(CC)cc2)cc1	i	-7%
Cc1ccc(C)c(N2CCN(C(=O)c3cccn4c(=O)c5ccccc5nc34)CC2)c1	i	0%
O=C1c2ccccc2-c2onc3c(N4CCN(C5CCCCC5)CC4)cc(NCCO)c1c23	i	-4%
SMILES	AID inh	UDG counter
Cc1ccc(NC(=O)c2c(C)nc3sc(C(=O)Nc4ccc(F)cc4)c(N)c3c2-c2ccc(Cl)cc2)c(C)c1	32µM*	89µM*
CCOc1ccc(-c2cc(C(=O)Oc3ccc(F)cc3)no2)cc1	i	-3%
C=CCSc1nnc(NC(=O)c2cc(=O)c3ccc(Br)cc3o2)s1	i	5%
CC(C)/C=N/NC(=O)c1ccc[n+]([O-])c1	i	0%
COc1ccc(C(=O)Nc2nc3nc(C)c(Cl)c(=O)n3[nH]2)cc1	i	-5%
Brc1c(Br)c(Br)c2n[nH]nc2c1Br	40µM*	7%
Cc1ccc2c(c1)-c1c(cnn1CC(=O)N1CCN(c3cc(C)ccc3C)CC1)CO2	40µM*	-11%
CC(NC(=O)CC1C=CCC1)c1ccc2c(c1)CCCC2 (stereo not given)	i	-5%
CN1CCN(c2nc3c(S(=O)(=O)c4ccc(Cl)cc4)nnn3c3ccsc23)CC1	u	-16%
Oc1ccc(NCc2ccccc2OCc2ccccc2F)cc1	20µM*	-8%
CSc1ccc(/C=C/C(=O)c2ccc3c(c2)OCCO3)cc1	i	-19%
CC(C)Oc1ccc(CNC(=O)C2CCCCN2S(=O)(=O)c2ccc(F)cc2)cc1 (stereo not given)	u	89µM*
CCc1ccccc1Nc1nn2c(=O)c3ccc(C(=O)NCc4cccs4)cc3nc2s1	32µM*	-19%
CC(=O)C1=CC[C@H]2[C@@H]3CC[C@H]4C[C@@H](O)CC[C@]4(C)[C@H]3CC[C@]12C	i	-7%
COc1ccccc1NC(=O)CSC1=Nc2ccccc2C2=NC(CC(=O)NCCc3ccccc3)C(=O)N12 (stereo not given)	i	-9%
Cc1ccc(Cc2nc3ccccc3nc2SCC(=O)N2CCC(C)CC2)cc1	u	-12%
